# Reference: PubChem BioAssay
# Calls of active or inactive are those of the source.
# Key:
# [1] = tested on: PRMT1 (protein arginine N-methyltransferase 1); test: small molecules binding arginine methyltransferase PRMT1 – biochemical, small-molecule microarray, 635 nm fluorescence, primary screen (AID 1088); settings: higher = more signal;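 also: binding of Prmt1 protein to compounds spotted on small-molecule microarray slides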
# [2] = growth effects on S. cerevisiae YJM789 – YJM789 clinical isolate, OD600, 24 h, basal, primary screen (AID 1089); settings: higher = more signal, called active from +8 up or from −8 down;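 also: growth of clinical yeast isolate S. cerevisiae YJM 789 seeded 1000 cells per well; test concentration not given here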
# [3] = S. pombe growth modifiers, basal conditions – strain 972, OD600, 24 h, no modulator, primary screen (AID 1090);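 also: basal condition with compound alone and no growth modifier present; test concentration not given here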; settings: S. pombe 972 growth, higher = more signal, called active from +8 up or from −8 down
# [4] = budding yeast growth modifiers under rapamycin – strain BY4716, OD600, 96 h, primary screen (AID 1091); also: test concentration not given here; settings: S. cerevisiae BY4716 + rapamycin, higher = more signal, called active from +8 up or from −8 down
# [5] = target: Torsin-1A-interacting protein 2 (Homo sapiens) (UniProt Q8NFQ8); test: small molecules binding lysate-expressed LULL1 – cell lysate, human LULL1 lysate, 635/667 nm fluorescence, primary screen (AID 1092); settings: small-molecule microarray, hLULL1 lysate binding, 635 nm fluorescence; higher = more signal;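 also: probe is lysate of COS7 cells overexpressing human LULL1; score merges per-feature 667 nm fluorescence with signal-to-noise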
# [6] = optical density change of DRC41 E. coli – strain DRC41, OD650, 24 h, E. coli filamentation project, primary screen (AID 1093);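 also: MC1000 strain lacking acrAB efflux and sulA so SOS filamentation is blocked; test concentration not given here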; settings: E. coli DRC41 growth, higher = more signal, called active from +8 up or from −8 down
# [7] = probe aLefty2 binding to arrayed compounds – biochemical, biotinylated probe, 635/667 nm fluorescence, primary screen (AID 1094); settings: small-molecule microarray, higher = more signal;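 also: score merges spot fluorescence near 667 nm with spot signal-to-noise ratio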
# [8] = tested on: Noggin (protein binding on small-molecule microarray); test: small molecules binding Noggin protein – biochemical, 635/667 nm fluorescence, primary screen (AID 1095); settings: 635 nm fluorescence, higher = more signal;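 also: score merges 667 nm feature fluorescence with signal to noise over triplicate slides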
# [9] = target: Neurogenic locus notch homolog protein 3 (Homo sapiens) (UniProt Q9UM47); test: small molecules binding NOTCH3 protein – biochemical, 635/667 nm fluorescence, primary screen (AID 1096); settings: small-molecule microarray, 635 nm fluorescence, higher = more signal
# [10] = probe aEGFR binding to arrayed compounds – biochemical, biotinylated probe, 635/667 nm fluorescence, primary screen (AID 1097); settings: small-molecule microarray, higher = more signal;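 also: probe is a biotinylated anti-EGFR antibody binding compounds printed on slides; score combines fluorescence near 667 nm and signal to noise of each spot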
# [11] = tested on: Plasmodium falciparum Sir2 (PF13_0152, Sir2A); test: Plasmodium falciparum Sir2A binding compounds – biochemical, small-molecule microarray, 635 nm fluorescence, primary screen (AID 1098); settings: fluorescence 635 nm, higher = more signal;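 also: score merges spot fluorescence intensity with its signal-to-noise ratio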
# [12] = probe aDKK1 binding to arrayed compounds – biochemical, biotinylated probe, 635/667 nm fluorescence, primary screen (AID 1099); settings: small-molecule microarray, higher = more signal;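 also: score merges 667nm spot fluorescence with signal to noise across triplicate slides; reference of the scale not given here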
# [13] = probe aCHRDL2 binding to arrayed compounds – biochemical, biotinylated probe, 635/667 nm fluorescence, primary screen (AID 1100); settings: small-molecule microarray, higher = more signal
# [14] = change in splice reporter luminescence, either direction, cell-based, HEK293, spliceosome inhibition project, primary screen (AID 1101); settings: HEK293 splicing luciferase reporter, 24 h, higher = more signal, called active from +8 up or from −8 down;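 also: HEK293 cells carrying a splicing-competent luciferase reporter gene; test concentration not given here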
# [15] = target: Fibroblast growth factor 10 (Homo sapiens) (UniProt O15520); test: compounds binding fibroblast growth factor 10 – biochemical, small-molecule microarray, 635 nm fluorescence, primary screen (AID 1102); settings: FGF10 binding, fluorescence 635 nm, higher = more signal
# [16] = tested on: glycogen synthase kinase-3 (GSK3A per assay name; protocol says GSK3B); test: compounds binding glycogen synthase kinase-3 – biochemical, small-molecule microarray, 635 nm fluorescence, GSK3A, primary screen (AID 1103); settings: fluorescence 635 nm, higher = more signal; also: the record names both GSK3A and GSK3B
# [17] = target: Epidermal growth factor receptor (Homo sapiens) (UniProt P00533); test: compounds binding epidermal growth factor receptor – biochemical, small-molecule microarray, 635 nm fluorescence, primary screen (AID 1104); settings: EGFR binding, higher = more signal;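 also: score merges 667 nm emission intensity with spot signal to noise over triplicate slides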
# [18] = target: Follistatin-related protein 3 (Homo sapiens) (UniProt O95633); test: compounds binding follistatin-related protein 3 – biochemical, small-molecule microarray, 635 nm fluorescence, primary screen (AID 1105); settings: FSTL3 binding, higher = more signal;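 also: score merges emission near 667 nm and signal to noise per printed spot across three slides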
# [19] = target: Dickkopf-related protein 1 (Homo sapiens) (UniProt O94907); test: small molecules binding DKK1 protein – biochemical, small-molecule microarray, 635 nm fluorescence scan, primary screen (AID 1106); settings: higher = more signal;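 also: score merges emission near 667 nm with signal to noise over three replicate slides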
# [20] = tested on: Inhibin beta A chain (activin A); test: small molecules binding activin A – biochemical, small-molecule microarray, 635 nm fluorescence scan, primary screen (AID 1107); settings: INHBA, higher = more signal;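 also: mouse activin A protein probed at 4.33 µg/mL on printed slides; score merges bound-protein fluorescence near 667 nm with spot signal-to-noise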
# Chain of Epidermal growth factor receptor (Homo sapiens) (P00533 whole entry, looked up): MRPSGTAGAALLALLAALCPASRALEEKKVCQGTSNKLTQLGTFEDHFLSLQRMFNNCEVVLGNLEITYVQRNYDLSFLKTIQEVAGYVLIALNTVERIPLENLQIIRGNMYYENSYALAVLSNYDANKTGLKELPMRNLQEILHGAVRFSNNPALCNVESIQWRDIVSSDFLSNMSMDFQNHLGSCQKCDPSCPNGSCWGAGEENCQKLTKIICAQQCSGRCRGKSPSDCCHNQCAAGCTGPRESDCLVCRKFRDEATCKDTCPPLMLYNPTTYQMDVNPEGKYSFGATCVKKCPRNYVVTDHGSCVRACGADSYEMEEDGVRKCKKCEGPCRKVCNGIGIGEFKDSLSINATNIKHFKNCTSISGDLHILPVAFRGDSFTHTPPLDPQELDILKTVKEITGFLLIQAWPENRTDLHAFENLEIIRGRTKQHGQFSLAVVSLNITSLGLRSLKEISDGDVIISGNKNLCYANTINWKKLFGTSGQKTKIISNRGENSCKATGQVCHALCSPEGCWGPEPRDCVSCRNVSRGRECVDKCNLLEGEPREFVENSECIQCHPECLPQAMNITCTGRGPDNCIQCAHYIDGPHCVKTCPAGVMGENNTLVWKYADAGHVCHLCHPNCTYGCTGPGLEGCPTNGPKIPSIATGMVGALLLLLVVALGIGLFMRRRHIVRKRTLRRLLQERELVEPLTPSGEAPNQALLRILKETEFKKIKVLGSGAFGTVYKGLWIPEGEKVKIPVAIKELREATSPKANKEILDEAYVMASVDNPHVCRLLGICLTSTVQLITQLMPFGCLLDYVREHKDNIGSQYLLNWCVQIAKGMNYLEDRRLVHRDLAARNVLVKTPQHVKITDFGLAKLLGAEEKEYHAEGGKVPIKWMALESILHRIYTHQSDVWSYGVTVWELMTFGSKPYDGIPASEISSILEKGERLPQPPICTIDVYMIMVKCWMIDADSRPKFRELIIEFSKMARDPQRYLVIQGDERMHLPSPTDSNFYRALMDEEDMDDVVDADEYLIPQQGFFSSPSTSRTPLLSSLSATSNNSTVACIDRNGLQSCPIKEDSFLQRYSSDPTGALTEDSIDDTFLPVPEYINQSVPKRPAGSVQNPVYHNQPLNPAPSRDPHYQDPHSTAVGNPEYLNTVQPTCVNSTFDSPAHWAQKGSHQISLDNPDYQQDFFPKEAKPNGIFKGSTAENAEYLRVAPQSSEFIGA
# Chain of Fibroblast growth factor 10 (Homo sapiens) (O15520 whole entry, looked up): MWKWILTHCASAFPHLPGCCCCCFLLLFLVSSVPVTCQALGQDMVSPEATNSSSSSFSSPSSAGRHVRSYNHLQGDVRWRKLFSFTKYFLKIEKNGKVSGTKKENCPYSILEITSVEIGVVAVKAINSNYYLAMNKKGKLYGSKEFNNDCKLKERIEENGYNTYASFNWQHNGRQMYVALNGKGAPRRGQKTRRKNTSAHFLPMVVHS
# Chain of Follistatin-related protein 3 (Homo sapiens) (O95633 whole entry, looked up): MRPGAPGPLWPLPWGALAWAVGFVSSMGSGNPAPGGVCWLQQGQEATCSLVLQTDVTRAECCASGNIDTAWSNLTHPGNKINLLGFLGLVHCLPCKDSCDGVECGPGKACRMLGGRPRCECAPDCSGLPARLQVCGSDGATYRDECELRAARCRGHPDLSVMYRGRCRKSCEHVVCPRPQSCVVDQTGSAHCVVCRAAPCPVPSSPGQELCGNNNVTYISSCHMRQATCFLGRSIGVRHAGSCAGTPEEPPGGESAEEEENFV
# Chain of Dickkopf-related protein 1 (Homo sapiens) (O94907 whole entry, looked up): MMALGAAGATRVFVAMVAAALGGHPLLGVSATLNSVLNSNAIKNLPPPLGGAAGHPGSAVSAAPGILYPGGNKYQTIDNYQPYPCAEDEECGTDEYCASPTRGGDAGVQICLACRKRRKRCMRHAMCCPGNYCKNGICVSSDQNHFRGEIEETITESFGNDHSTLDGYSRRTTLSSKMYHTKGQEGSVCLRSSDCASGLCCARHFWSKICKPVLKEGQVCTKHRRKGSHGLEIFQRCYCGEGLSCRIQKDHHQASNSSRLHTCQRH
# Chain of Torsin-1A-interacting protein 2 (Homo sapiens) (Q8NFQ8 whole entry, looked up): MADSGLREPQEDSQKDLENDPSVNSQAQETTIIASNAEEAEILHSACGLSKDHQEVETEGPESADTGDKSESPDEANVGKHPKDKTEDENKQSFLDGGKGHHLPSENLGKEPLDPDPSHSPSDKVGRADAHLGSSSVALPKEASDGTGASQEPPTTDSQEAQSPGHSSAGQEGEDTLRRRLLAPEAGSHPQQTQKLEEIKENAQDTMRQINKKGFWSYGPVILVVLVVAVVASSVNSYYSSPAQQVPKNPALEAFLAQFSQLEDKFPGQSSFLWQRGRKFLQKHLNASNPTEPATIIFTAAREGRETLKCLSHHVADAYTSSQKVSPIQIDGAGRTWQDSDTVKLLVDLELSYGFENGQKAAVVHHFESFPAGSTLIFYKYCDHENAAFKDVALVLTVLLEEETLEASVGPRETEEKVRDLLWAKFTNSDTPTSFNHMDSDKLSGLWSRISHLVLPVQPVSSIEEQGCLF
# Chain of Neurogenic locus notch homolog protein 3 (Homo sapiens) (Q9UM47 whole entry, looked up): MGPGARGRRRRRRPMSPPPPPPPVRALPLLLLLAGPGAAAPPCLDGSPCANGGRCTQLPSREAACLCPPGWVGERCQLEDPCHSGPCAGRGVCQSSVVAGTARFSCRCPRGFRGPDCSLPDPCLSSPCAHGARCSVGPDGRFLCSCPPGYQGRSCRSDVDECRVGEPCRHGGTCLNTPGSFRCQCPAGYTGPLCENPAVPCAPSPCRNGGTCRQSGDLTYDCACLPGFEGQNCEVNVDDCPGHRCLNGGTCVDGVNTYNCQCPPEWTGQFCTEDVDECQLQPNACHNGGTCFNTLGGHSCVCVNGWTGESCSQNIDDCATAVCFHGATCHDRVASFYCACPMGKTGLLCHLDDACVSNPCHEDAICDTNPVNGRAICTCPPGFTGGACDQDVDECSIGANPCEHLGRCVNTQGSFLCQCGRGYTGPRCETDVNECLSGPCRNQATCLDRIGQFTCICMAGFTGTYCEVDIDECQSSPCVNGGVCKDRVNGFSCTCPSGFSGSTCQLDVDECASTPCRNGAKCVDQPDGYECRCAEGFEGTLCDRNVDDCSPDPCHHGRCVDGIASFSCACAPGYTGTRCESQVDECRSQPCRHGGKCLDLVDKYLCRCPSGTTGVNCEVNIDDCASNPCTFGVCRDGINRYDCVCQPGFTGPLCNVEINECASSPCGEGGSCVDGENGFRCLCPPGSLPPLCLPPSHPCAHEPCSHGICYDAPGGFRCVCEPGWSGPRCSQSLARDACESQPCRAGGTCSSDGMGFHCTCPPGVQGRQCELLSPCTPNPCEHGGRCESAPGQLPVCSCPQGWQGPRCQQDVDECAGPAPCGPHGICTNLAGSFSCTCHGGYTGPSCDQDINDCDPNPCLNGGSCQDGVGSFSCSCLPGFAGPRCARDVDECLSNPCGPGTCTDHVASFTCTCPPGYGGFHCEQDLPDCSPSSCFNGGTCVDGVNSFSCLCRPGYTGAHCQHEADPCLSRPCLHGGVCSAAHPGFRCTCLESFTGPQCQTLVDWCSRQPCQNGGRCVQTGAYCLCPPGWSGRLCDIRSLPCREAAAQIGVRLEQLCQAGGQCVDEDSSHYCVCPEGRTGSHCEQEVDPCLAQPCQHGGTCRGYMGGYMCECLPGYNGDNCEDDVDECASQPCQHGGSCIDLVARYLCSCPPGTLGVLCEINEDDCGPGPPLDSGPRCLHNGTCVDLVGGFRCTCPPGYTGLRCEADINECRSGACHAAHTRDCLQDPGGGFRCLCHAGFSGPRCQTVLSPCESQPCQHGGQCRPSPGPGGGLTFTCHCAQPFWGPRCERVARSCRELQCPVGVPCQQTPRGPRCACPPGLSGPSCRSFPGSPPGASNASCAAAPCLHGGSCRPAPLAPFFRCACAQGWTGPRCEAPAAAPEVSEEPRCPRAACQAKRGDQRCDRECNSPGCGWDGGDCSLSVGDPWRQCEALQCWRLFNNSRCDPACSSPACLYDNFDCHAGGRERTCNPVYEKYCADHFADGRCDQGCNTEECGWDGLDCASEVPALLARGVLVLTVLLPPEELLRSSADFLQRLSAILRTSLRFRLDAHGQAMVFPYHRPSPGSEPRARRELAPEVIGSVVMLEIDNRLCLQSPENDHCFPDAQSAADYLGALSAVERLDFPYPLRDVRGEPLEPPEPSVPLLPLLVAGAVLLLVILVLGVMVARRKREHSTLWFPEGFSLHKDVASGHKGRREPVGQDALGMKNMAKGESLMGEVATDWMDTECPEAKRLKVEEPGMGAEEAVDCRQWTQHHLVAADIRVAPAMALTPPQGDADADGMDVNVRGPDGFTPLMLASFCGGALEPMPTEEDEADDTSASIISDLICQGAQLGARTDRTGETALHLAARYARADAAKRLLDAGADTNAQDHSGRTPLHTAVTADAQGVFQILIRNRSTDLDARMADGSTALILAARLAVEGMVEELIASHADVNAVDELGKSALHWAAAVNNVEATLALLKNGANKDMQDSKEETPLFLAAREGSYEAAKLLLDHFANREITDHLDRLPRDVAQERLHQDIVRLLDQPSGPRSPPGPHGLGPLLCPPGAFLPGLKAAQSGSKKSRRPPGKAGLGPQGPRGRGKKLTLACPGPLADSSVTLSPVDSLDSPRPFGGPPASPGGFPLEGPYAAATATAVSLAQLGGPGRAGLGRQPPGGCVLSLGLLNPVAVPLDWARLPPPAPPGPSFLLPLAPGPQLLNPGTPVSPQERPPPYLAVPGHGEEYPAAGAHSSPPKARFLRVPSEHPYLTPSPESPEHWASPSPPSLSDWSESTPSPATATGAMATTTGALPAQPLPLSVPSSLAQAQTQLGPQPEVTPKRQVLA
SMILES,composite z-score [1],z-score [2],z-score [3],z-score [4],composite z-score [5],z-score [6],composite z-score [7],composite z-score [8],composite z-score [9],composite z-score [10],composite z-score [11],composite z-score [12],composite z-score [13],z-score [14],composite z-score [15],composite z-score [16],composite z-score [17],composite z-score [18],composite z-score [19],composite z-score [20]
COCCOC(=O)N1C(=O)[C@@]2(c3cc(C#CCNC(N)=O)ccc31)[C@H](c1ccc(O)cc1)N1[C@H](c3ccccc3)[C@H](c3ccccc3)OC(=O)[C@H]1[C@@H]2C(=O)N1CCN(c2ncccn2)CC1,1.42,1.74 (inactive),1.94 (inactive),4.35 (inactive),3,-0.561 (inactive),0.24,0.96,1.15,0.187,1.55,0.607,0.762,0.41 (inactive),0.811,0.907,0.279,0.751,0.0805,0.311
CC(C)(C)OC(=O)CC[C@]1(C(=O)N2CCCCC2)COC(c2ccc(OCCCO)cc2)=N1,1.47,-1.1 (inactive),-0.878 (inactive),-1.57 (inactive),3.57,0.992 (inactive),0.066,0.318,0.79,-0.0139,1.7,0.14,0.48,-0.527 (inactive),1.54,1.29,0.101,0.324,-0.421,0.567
COCCOC(=O)N1C(=O)[C@@]2(c3cc(C#CCCO)ccc31)[C@H](c1ccccc1OCCO)N1[C@H](c3ccccc3)[C@H](c3ccccc3)OC(=O)[C@H]1[C@@H]2C(=O)N1CCCCCCC1,1.54,1.76 (inactive),0.11 (inactive),2.88 (inactive),3.57,1.06 (inactive),1.39,1.86,1.05,0.837,1.69,2.28,1.36,-0.532 (inactive),0.743,1.08,0.965,1.53,1.31,1.6
CN1C=C(C(=O)OCCS(C)(=O)=O)C(C(=O)OCCS(C)(=O)=O)=CC(c2ccc(CO)cc2)=CC1c1cccs1 (stereo not given),0.568,0.379 (inactive),-3.74 (inactive),0.148 (inactive),2.01,0.326 (inactive),-0.116,0.484,0.407,-0.0594,0.76,0.162,0.102,0.497 (inactive),0.588,0.499,0.294,0.226,-0.0496,1.47
[N-]=[N+]=NCc1ccccc1[C@@H]1OC(c2ccc(OCCCO)cc2)=N[C@]1(Cc1ccccc1)C(=O)NCCN1CCOCC1,1.53,0.469 (inactive),0.75 (inactive),0.83 (inactive),2.92,1.11 (inactive),0.242,0.512,1.09,0.591,1.03,0.657,0.58,0.0496 (inactive),0.868,0.616,-0.102,0.567,-0.383,0.798
Cc1ccc(S[C@]2(C(=O)NCc3ccccc3)CC(=O)N(Cc3cc(C(F)(F)F)cc(C(F)(F)F)c3)[C@@H]2c2ccc(CO)cc2I)cc1,-0.455,0.269 (inactive),-2.56 (inactive),0.49 (inactive),0.742,-0.607 (inactive),0.01,-1.71,-1.93,-0.3,-0.466,0.664,1.22,-1.21 (inactive),-1.31,-0.714,-1.78,-0.203,-1.54,1.02
COC(=O)[C@@]1(Cc2ccccc2CN=[N+]=[N-])N=C(c2ccc(OCCCO)cc2)O[C@H]1c1ccccc1CN=[N+]=[N-],0.812,0.84 (inactive),1.96 (inactive),35.5 (active),1.3,0.478 (inactive),-0.0458,-0.56,-0.498,-0.21,1.32,-0.0486,1.02,-1.34 (inactive),-0.304,-0.568,-1.48,-0.774,-1.02,-0.0879
CN1C(=O)[C@@H]2[C@@H](CC(COc3ccccc3)=C([C@H](O)CCc3ccccc3)[C@@H]2CO)C1=O,-0.268,0.0937 (inactive),-1.87 (inactive),-0.537 (inactive),-0.551,2.41 (inactive),-0.0971,-0.358,-0.932,-0.0947,-0.194,-0.0537,-0.317,-0.165 (inactive),-0.0903,-0.621,0.218,-0.0809,0.298,0.484
O=C1C2C=CC(C(O)C=Cc3ccc([N+](=O)[O-])cc3)N(Nc3ccccc3)C2C(=O)N1c1ccccc1 (stereo not given),1.33,0.431 (inactive),0.102 (inactive),-0.19 (inactive),2.78,-0.608 (inactive),0.349,0.505,1.04,-0.0238,1.37,-0.0814,0.689,0.649 (inactive),1.07,1.16,0.244,1.31,0.419,1.06
O=C1C[C@@](C(=O)NCc2ccccc2)(c2ccc([N+](=O)[O-])cc2)[C@@H](c2ccc(CO)cc2I)N1CC12CC3CC(CC(C3)C1)C2,1.55,-0.369 (inactive),-0.613 (inactive),2.84 (inactive),2.61,-0.343 (inactive),0.0578,1.8,1.09,0.0042,1.05,-0.0517,0.214,-0.218 (inactive),1.31,0.794,0.547,1.44,0.578,-0.0204
CCOC(=O)C[C@H]1[C@H](OC(=O)c2cc3ccccc3oc2=O)[C@@H](NC(=O)c2ccc3ccccc3c2)c2cc(OCCCO)ccc2N1C(=O)Cc1ccc(OC)cc1,0.631,0.173 (inactive),0.106 (inactive),-1.33 (inactive),2.48,-0.436 (inactive),-0.0359,0.405,0.872,0.0009,0.571,-0.0385,-0.0886,-0.239 (inactive),0.576,0.162,0.34,1.18,0.427,0.237
C=CCC(OC(C)=O)[C@@H]1[C@@H](N(Cc2cccc3ccccc23)C(=O)c2cccc3ccccc23)c2cc(OCCCO)ccc2N1C(=O)c1ccc2ccccc2c1 (stereo not given in full),0.692,-0.55 (inactive),0.672 (inactive),-1.35 (inactive),1.65,0.195 (inactive),-0.156,0.345,-0.0325,-0.0967,-0.131,0.0281,0.0611,-0.888 (inactive),0.523,-0.0993,0.187,0.423,0.226,1.41
O=C1O[C@H](c2ccccc2)[C@H](c2ccccc2)N2[C@H]1[C@@H](C(=O)N1CCCCCCC1)[C@]1(C(=O)Nc3ccc(C#CC4(O)CCCCCC4)cc31)[C@H]2c1ccc(O)cc1,1.54,0.666 (inactive),0.73 (inactive),1.19 (inactive),3.97,0.408 (inactive),1.65,1.78,1.06,1.35,1.5,2.93,1.59,0.69 (inactive),1.19,1.34,1.72,1.58,1.75,1.79
CCOC(=O)C[C@H]1[C@H](OC(=O)c2ccc(-c3ccccc3)cc2)[C@@H](NC(=O)Cc2ccc(OC)cc2)c2cc(OCCCO)ccc2N1C(=O)Cc1ccc(OC)cc1,0.287,1.09 (inactive),-0.231 (inactive),1.63 (inactive),1.55,1.3 (inactive),-0.0769,-0.542,-0.0636,-0.094,0.064,0.288,0.723,-0.0344 (inactive),0.244,-0.602,0.0599,-0.0955,-0.276,0.38
COC(=O)C(CC#Cc1ccc2c(c1)[C@]1(C(=O)N2)[C@H](c2ccc(OCCO)cc2)N2[C@H](c3ccccc3)[C@H](c3ccccc3)OC(=O)[C@H]2[C@@H]1C(=O)N1CCN(c2ncccn2)CC1)C(=O)OC,1.55,0.722 (inactive),1.82 (inactive),3.83 (inactive),2.31,-0.0711 (inactive),0.0971,1.36,1.05,0.153,1.35,0.841,0.782,0.0768 (inactive),1.14,1.32,0.331,1.37,0.982,0.53
COc1cc(NN2C(C(O)C3CCCCC3)C=CC3C(=O)N(c4ccccc4)C(=O)C32)cc(OC)c1OC (stereo not given),0.955,0.93 (inactive),1.06 (inactive),0.408 (inactive),3.25,-1.24 (inactive),0.167,-0.273,1.07,-0.0068,1.11,0.946,1.43,-0.983 (inactive),0.448,0.893,-0.455,0.722,-1.37,0.591
O=C1[C@@H]2[C@@H](CC(COc3ccccc3)=C3[C@@H](CCc4ccccc4)OB(O)C[C@@H]32)C(=O)N1Cc1ccccc1,-0.0537,-0.402 (inactive),-1.04 (inactive),0.297 (inactive),0.828,-0.874 (inactive),-0.274,0.204,0.359,-0.116,0.393,-0.185,-0.23,-0.74 (inactive),0.747,0.081,0.292,0.163,0.147,0.343
O=C(NCC(O)CO)[C@@]1(CCS(=O)(=O)c2ccccc2)COC(c2ccc(OCCCO)cc2)=N1 (stereo not given in full),0.797,0.257 (inactive),-0.197 (inactive),0.648 (inactive),3.86,0.671 (inactive),0.362,0.481,0.79,0.473,1.13,1.07,1.16,0.475 (inactive),0.655,-0.454,-0.375,-0.199,-0.522,0.877
O=C1C2C=CC(C(O)c3cccc(O)c3)N(Nc3ccccc3)C2C(=O)N1c1ccccc1 (stereo not given),-0.413,0.629 (inactive),-0.581 (inactive),0.299 (inactive),2.92,-0.542 (inactive),0.005,-0.525,0.535,-0.0416,-0.131,0.305,0.272,-0.664 (inactive),0.134,-0.194,0.112,-0.0752,-0.347,0.959
